From publication PMC5540273 (PLoS ONE, 2017)

Columns and labels:
Conditions in all cases: concentration: 1 μM, replicates: in singlicate; n = 1
TLK1 = tested on: TLK1
TLK2 = tested on: TLK2
TNIK = tested on: TNIK
TNK1 = tested on: TNK1
TNK2 = tested on: TNK2
TNNI3K = tested on: TNNI3K
TRKA = tested on: T1, TRKA
T1 construct: gene NTRK1

TRKB = tested on: TRKB
TRKC = tested on: T2, TRKC
T2 construct: gene NTRK3

TRPM6 = tested on: TRPM6
TSSK1B = tested on: TSSK1B
TSSK3 = tested on: TSSK3
TTK = tested on: TTK
TXK = tested on: TXK
[1] = tested on: TYK2(JH1domain-catalytic)
[2] = tested on: TYK2(JH2domain-pseudokinase)
TYRO3 = tested on: TYRO3
ULK1 = tested on: ULK1
ULK2 = tested on: ULK2
ULK3 = tested on: ULK3
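Further: KINOMEscan kinase panel screen.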

Compound	%Inh (TLK1)	%Inh (TLK2)	%Inh (TNIK)	%Inh (TNK1)	%Inh (TNK2)	%Inh (TNNI3K)	%Inh (TRKA)	%Inh (TRKB)	%Inh (TRKC)	%Inh (TRPM6)	%Inh (TSSK1B)	%Inh (TSSK3)	%Inh (TTK)	%Inh (TXK)	%Inh [1]	%Inh [2]	%Inh (TYRO3)	%Inh (ULK1)	%Inh (ULK2)	%Inh (ULK3)
CC(=O)c1c(C)c2cnc(Nc3ccc(N4CCNCC4)cn3)nc2n(C2CCCC2)c1=O	0%	0%	0%	0%	7%	0%	0%	0%	0%	0%	0%	0%	92.1%	5%	0%	0%	0%	0%	45%	0%
COc1cc2ncnc(Nc3cccc(Br)c3)c2cc1OC.Cl [GI230329]	0%	0%	10%	0%	8%	15%	45%	32%	–	0%	0%	16%	0%	4%	–	23%	3%	9%	0%	17%
CC[C@@H]1CO[C@H](C(=O)Nc2ccccc2)CN1c1cc(-c2ccc3c(N)n[nH]c3c2)nc(NC)n1 [GSK2376236]	21%	0%	0%	4%	0%	17%	9%	0%	0%	35%	0%	13%	0%	0%	0%	0%	0%	13%	10%	4%
COc1ccc(CSc2nnc(-c3ccc4nccn4c3)o2)cc1C(F)(F)F	6%	13%	0%	0%	3%	0%	18%	0%	38%	0%	0%	1%	64%	6%	8%	5%	3%	0%	4%	0%
Cc1ccc(NC(=O)Nc2ccccc2F)cc1-c1ccc(C(=O)Nc2ccncc2)cc1 [GSK1398477]	6%	0%	10%	10%	34%	53%	10%	0%	0%	21%	3%	11%	22%	8%	0%	0%	9%	8%	0%	0%
c1ccc(-c2ccnc3[nH]ccc23)cc1 [SB-693578]	7%	0%	8%	0%	9%	11%	22%	67%	37%	0%	28%	2%	6%	28%	63%	73%	0%	33%	0%	33%
CCn1c(-c2ccccc2)nc2cnccc21 [SB-733416]	0%	0%	0%	31%	17%	16%	0%	0%	25%	0%	32%	14%	0%	9%	24%	45%	0%	20%	0%	14%
Cc1ccc(NC(=O)c2ccc(Cl)cc2)cc1-c1ccc(C(=O)Nc2ccncc2)cc1 [GSK1398467]	8%	3%	0%	9%	25%	21%	0%	0%	25%	19%	18%	6%	0%	8%	0%	17%	0%	0%	0%	0%
CNc1cc(-c2ccc3c(N)n[nH]c3c2)nc(N)n1 [GSK2224810]	25%	20%	8%	0%	0%	2%	11%	0%	0%	0%	0%	31%	0%	0%	7%	43%	0%	36%	17%	5%
COc1ccc(-c2coc3ccc(-c4nnc(C)o4)cc23)cc1	12%	6%	0%	0%	0%	0%	0%	0%	0%	0%	0%	0%	0%	0%	0%	0%	0%	0%	0%	0%
CS(=O)(=O)Cc1ccc(Nc2nccc(-c3c(-c4cccc(NC(=O)C5CCCCC5)c4)nn4ncccc34)n2)cc1 [GSK350559]	16%	0%	0%	29%	13%	0%	39%	16%	27%	0%	14%	8%	0%	17%	0%	12%	18%	5%	20%	18%
Cc1ccccc1-c1cc(-c2c[nH]nc2-c2ccccn2)ccn1 [GW680061]	0%	0%	8%	0%	16%	0%	0%	0%	16%	0%	1%	15%	6%	0%	0%	18%	35%	0%	0%	13%
